# Laboratory results from article PMC7862700, “An all-to-all approach to the identification of sequence-specific readers for epigenetic DNA modifications on cytosine”.
# Legend:
# Assay in all cases: DAPPL (digital affinity profiling via proximity ligation, sequencing); 10 mM Tris-HCl pH 7.5, 50 mM NaCl, 1 mM DTT, 4% glycerol, room temperature, 30 min; GST-TFs on glutathione beads, 16-mer random dsDNA library, 0.1% formaldehyde crosslink after washing; high values mean tight binding
# [1] = molecular target: T1, FEV (Homo sapiens, UniProt Q99581 1-238); conditions: protein: recombinant; tags: N-terminal GST; dsDNA, one strand shown
# T1 sequence: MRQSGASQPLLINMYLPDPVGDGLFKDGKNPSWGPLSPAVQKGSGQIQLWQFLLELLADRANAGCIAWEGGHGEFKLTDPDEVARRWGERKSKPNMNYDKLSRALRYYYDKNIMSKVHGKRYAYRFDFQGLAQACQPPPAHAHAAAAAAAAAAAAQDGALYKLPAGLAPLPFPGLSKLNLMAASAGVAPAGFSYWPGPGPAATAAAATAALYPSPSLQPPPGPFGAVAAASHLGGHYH
# Outline: (§1)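 Binding signal is each hexamer's read frequency for a factor divided by its frequency in the tag-only sample. The factors were GST-fused human transcription factors from yeast, captured on glutathione beads, DNA-barcoded and pooled with that sample. Pools were incubated with 200 nmole of a random double-stranded 16-mer DNA library in Tris/NaCl/DTT/glycerol buffer at room temperature for 30 min, then washed, crosslinked with 0.1% formaldehyde, proximity-ligated with BsaI/T4 ligase (1 h, 37 °C), PCR-amplified and sequenced on an Illumina NextSeq500.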
# [2] = molecular target: ETV5 (Homo sapiens, UniProt P41161 1-510); conditions: protein: recombinant; tags: N-terminal GST; dsDNA, one strand shown
# Outline: as §1
# [3] = molecular target: HSF1 (Homo sapiens, UniProt Q00613 1-529); conditions: protein: recombinant; tags: N-terminal GST; chain copies: 3; dsDNA, one strand shown
# Outline: as §1
# [4] = molecular target: ELF4 (Homo sapiens, UniProt Q99607 1-663); conditions: protein: recombinant; tags: N-terminal GST; dsDNA, one strand shown
# Outline: as §1
# [5] = molecular target: T2, ELK4 (Homo sapiens, UniProt P28324-2 1-405); conditions: protein: recombinant; tags: N-terminal GST; dsDNA, one strand shown
# T2 sequence: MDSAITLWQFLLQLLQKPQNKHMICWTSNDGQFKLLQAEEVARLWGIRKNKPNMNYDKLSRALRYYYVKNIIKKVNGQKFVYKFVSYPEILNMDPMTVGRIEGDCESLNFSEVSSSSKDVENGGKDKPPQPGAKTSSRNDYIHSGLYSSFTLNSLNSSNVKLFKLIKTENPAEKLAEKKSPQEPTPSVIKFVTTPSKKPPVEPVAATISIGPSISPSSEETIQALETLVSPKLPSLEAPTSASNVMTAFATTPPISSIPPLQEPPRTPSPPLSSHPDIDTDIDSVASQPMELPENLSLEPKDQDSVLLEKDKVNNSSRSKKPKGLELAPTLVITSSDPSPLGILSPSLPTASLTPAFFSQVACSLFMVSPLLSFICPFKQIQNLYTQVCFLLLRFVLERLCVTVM
# Outline: as §1
# [6] = molecular target: T3, ETV2 (Homo sapiens, UniProt O00321 1-342); conditions: protein: recombinant; tags: N-terminal GST; dsDNA, one strand shown
# T3 sequence: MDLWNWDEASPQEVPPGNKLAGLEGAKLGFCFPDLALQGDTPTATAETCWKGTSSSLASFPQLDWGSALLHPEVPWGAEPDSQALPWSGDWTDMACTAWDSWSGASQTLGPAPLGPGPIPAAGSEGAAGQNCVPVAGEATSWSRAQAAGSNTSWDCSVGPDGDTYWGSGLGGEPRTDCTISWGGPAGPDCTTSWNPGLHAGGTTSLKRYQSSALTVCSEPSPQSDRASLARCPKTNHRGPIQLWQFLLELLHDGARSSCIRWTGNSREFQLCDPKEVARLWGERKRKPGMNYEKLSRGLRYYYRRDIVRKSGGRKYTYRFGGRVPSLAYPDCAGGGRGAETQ
# Outline: as §1
# [7] = molecular target: T4, ELF3 (Homo sapiens, UniProt P78545 1-371); conditions: protein: recombinant; tags: N-terminal GST; dsDNA, one strand shown
# T4 sequence: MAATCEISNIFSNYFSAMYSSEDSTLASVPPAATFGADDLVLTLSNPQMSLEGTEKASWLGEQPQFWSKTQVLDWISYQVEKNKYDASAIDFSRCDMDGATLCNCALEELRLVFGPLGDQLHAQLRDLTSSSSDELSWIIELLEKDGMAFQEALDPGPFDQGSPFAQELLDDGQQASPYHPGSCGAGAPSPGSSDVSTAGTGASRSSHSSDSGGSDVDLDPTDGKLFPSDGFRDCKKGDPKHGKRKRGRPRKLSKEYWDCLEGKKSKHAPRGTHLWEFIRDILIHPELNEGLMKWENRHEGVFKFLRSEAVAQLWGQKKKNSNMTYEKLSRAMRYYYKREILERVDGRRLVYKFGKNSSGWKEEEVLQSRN
# Outline: as §1
# [8] = molecular target: CRX (Homo sapiens, UniProt O43186 1-299); conditions: protein: recombinant; tags: N-terminal GST; dsDNA, one strand shown
# Outline: as §1
# [9] = molecular target: ETV1 (Homo sapiens, UniProt P50549 1-477); conditions: protein: recombinant; tags: N-terminal GST; dsDNA, one strand shown
# Outline: as §1
# [10] = molecular target: T5, ERF (Homo sapiens, UniProt P50548 1-548); conditions: protein: recombinant; tags: N-terminal GST; dsDNA, one strand shown
# T5 sequence: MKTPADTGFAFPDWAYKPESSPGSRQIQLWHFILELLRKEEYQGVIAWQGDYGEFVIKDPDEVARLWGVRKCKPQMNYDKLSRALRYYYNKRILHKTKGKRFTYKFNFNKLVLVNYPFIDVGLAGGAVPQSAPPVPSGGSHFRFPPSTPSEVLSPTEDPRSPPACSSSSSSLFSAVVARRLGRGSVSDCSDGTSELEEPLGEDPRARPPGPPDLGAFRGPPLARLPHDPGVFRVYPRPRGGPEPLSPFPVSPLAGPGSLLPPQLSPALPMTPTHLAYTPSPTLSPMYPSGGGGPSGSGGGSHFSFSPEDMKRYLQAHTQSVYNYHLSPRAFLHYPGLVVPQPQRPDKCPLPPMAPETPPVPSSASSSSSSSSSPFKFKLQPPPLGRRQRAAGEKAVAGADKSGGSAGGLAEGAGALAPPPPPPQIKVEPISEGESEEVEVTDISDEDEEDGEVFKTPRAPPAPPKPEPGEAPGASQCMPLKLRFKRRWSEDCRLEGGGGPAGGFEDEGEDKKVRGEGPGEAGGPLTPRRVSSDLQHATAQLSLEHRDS
# Outline: as §1
# [11] = molecular target: T6, ETV3L (Homo sapiens, UniProt Q6ZN32 1-361); conditions: protein: recombinant; tags: N-terminal GST; dsDNA, one strand shown
# T6 sequence: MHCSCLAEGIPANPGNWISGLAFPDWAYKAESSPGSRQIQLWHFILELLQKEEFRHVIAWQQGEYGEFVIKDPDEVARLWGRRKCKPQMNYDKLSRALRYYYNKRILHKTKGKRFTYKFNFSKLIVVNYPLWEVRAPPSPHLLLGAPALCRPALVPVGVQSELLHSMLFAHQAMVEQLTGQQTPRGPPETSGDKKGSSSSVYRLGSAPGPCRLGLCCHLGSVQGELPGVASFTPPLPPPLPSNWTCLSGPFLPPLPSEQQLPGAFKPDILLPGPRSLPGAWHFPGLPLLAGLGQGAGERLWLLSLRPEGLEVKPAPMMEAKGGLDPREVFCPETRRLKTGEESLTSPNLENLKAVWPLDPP
# Outline: as §1
# [12] = molecular target: T7, ETS2 (Homo sapiens, UniProt P15036 1-469); conditions: protein: recombinant; tags: N-terminal GST; dsDNA, one strand shown
# T7 sequence: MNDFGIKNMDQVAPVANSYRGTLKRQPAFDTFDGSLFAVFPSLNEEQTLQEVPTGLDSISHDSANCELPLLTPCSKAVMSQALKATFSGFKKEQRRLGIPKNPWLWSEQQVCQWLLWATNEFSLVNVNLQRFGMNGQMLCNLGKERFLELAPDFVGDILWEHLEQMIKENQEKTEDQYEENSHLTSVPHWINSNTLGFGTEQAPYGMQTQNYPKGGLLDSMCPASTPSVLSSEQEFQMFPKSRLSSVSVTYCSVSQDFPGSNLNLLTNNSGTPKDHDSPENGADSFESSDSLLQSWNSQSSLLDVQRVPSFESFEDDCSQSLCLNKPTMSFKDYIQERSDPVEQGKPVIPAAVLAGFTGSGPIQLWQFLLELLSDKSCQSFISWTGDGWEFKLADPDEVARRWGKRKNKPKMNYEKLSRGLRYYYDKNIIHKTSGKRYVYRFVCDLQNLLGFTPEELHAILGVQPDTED
# Outline: as §1
# [13] = molecular target: T8, SPDEF (Homo sapiens, UniProt O95238 1-335); conditions: protein: recombinant; tags: N-terminal GST; dsDNA, one strand shown
# T8 sequence: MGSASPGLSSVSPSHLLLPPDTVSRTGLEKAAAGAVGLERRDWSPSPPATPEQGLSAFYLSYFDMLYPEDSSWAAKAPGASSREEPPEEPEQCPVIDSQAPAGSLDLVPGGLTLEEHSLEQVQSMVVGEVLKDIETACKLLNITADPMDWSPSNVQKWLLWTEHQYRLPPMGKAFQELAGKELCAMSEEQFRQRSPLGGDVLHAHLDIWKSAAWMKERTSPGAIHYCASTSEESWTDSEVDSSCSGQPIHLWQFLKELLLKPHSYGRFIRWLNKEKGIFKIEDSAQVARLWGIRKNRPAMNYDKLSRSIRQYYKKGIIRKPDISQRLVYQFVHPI
# Outline: as §1
# [14] = molecular target: T9, ETV7 (Homo sapiens, UniProt Q9Y603 1-341); conditions: protein: recombinant; tags: N-terminal GST; dsDNA, one strand shown
# T9 sequence: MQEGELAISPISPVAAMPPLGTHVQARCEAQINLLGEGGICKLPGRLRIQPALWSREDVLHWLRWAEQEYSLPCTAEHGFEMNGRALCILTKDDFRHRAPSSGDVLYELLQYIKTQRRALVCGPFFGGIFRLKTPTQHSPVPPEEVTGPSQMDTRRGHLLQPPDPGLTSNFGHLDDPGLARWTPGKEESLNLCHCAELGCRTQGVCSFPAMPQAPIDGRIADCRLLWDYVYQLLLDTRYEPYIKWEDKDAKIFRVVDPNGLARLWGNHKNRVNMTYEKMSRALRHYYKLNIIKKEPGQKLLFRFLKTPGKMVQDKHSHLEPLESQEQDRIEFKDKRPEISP
# Outline: as §1
# [15] = molecular target: T10, ELF5 (Homo sapiens, UniProt Q9UKW6-2 1-255); conditions: protein: recombinant; tags: N-terminal GST; dsDNA, one strand shown
# T10 sequence: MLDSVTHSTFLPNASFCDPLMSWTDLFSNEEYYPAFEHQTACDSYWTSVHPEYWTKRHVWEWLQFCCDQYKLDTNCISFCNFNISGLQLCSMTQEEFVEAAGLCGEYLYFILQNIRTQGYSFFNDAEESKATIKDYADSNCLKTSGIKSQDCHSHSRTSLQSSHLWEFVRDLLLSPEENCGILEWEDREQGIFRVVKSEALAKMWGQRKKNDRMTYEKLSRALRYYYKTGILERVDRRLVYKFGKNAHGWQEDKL
# Outline: as §1
# [16] = molecular target: T11, ETV3 (Homo sapiens, UniProt P41162-2 1-143); conditions: protein: recombinant; tags: N-terminal GST; dsDNA, one strand shown
# T11 sequence: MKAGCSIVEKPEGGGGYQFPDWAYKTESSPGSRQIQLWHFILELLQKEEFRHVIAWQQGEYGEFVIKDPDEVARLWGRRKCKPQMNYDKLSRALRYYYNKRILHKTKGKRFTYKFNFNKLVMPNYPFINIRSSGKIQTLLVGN
# Outline: as §1
# [17] = molecular target: ETV6 (Homo sapiens, UniProt P41212 1-452); conditions: protein: recombinant; tags: N-terminal GST; dsDNA, one strand shown
# Outline: as §1
# ELF4, sequence (Q99607 whole entry): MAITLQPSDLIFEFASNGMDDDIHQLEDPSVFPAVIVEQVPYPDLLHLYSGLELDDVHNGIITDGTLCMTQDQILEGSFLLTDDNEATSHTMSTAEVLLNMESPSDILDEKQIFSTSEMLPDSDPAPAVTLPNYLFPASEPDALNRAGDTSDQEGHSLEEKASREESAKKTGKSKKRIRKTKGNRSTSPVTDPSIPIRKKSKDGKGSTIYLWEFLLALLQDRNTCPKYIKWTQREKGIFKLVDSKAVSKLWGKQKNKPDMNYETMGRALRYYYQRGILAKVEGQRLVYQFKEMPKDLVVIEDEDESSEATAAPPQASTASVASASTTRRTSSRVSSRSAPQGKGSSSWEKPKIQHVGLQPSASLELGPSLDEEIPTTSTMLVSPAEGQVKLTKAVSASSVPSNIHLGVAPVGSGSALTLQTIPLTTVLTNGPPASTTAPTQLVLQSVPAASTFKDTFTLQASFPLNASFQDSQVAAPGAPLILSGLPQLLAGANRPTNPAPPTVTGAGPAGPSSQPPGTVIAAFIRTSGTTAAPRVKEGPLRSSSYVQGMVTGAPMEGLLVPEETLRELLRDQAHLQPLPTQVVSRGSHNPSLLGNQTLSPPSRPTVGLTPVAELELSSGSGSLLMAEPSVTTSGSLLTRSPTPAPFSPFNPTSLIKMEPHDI
# ETV5, sequence (P41161 whole entry): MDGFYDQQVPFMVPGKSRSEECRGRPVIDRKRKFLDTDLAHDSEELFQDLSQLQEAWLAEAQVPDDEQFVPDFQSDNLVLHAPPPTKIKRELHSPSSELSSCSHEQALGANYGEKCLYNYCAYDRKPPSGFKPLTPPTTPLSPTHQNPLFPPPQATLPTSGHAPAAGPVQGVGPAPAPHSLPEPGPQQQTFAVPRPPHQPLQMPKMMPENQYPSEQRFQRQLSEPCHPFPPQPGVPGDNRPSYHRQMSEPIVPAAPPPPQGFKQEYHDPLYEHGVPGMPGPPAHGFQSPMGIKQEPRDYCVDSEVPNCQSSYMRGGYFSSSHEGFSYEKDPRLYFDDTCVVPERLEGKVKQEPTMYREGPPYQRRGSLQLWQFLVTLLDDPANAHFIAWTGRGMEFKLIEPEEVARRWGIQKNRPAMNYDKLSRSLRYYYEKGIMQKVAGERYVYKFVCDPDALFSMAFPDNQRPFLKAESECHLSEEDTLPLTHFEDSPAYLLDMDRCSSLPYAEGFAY
# ETV1, sequence (P50549 whole entry): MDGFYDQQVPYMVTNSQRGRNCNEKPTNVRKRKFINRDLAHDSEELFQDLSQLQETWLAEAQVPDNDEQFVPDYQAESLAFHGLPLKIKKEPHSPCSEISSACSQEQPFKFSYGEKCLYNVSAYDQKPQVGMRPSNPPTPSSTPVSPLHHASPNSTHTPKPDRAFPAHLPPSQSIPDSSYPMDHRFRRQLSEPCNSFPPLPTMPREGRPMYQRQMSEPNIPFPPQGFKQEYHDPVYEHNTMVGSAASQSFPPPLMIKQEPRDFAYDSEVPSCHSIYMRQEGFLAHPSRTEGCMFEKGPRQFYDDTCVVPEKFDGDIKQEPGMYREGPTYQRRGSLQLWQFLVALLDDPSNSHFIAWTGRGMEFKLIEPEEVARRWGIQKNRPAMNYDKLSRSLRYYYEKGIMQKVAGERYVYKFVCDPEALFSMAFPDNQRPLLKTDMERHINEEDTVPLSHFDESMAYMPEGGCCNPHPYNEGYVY
# CRX, sequence (O43186 whole entry): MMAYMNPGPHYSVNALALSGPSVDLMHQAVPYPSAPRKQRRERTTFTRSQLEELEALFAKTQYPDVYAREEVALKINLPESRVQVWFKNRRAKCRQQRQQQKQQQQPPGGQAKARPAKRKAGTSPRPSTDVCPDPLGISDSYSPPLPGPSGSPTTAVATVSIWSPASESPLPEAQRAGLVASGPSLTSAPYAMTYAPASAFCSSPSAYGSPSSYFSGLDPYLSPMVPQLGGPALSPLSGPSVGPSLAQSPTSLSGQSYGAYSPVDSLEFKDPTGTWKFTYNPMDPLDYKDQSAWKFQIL
# HSF1, sequence (Q00613 whole entry): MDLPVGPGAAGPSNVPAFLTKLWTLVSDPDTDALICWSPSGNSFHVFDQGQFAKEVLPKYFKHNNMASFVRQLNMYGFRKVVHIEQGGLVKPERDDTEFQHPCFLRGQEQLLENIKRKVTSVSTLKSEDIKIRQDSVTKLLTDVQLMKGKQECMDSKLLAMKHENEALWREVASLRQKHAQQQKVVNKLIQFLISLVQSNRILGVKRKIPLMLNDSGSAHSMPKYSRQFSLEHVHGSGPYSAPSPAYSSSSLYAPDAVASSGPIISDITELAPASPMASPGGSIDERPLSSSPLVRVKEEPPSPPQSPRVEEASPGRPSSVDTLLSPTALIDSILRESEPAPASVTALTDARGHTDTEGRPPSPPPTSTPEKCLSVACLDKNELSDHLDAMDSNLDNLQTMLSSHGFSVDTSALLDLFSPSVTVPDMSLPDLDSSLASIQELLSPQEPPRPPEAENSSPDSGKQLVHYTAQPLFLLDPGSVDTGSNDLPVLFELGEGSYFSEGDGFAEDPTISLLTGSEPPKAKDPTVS
# ETV6, sequence (P41212 whole entry): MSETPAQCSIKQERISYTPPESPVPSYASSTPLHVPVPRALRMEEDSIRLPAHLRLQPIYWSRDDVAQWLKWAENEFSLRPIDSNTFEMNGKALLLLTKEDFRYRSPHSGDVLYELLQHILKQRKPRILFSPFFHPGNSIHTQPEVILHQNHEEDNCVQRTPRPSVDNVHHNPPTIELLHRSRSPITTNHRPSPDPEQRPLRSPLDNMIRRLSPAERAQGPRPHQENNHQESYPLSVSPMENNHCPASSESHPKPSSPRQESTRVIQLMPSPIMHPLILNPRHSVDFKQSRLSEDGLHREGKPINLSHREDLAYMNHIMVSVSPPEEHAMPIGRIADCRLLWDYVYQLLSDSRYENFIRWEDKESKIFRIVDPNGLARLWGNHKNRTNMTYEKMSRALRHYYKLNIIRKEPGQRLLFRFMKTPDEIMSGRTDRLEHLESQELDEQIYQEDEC
sequence,measurement,setting,value
ATAGCA,binding signal,[1],"1.13 fold enrichment (6-mer frequency, TF over GST control)"
same,binding signal,[2],"1.17 fold enrichment (6-mer frequency, TF over GST control)"
same,binding signal,[3],"1.02 fold enrichment (6-mer frequency, TF over GST control)"
same,binding signal,[4],"1.16 fold enrichment (6-mer frequency, TF over GST control)"
same,binding signal,[5],"1.15 fold enrichment (6-mer frequency, TF over GST control)"
same,binding signal,[6],"1.13 fold enrichment (6-mer frequency, TF over GST control)"
same,binding signal,[7],"1.25 fold enrichment (6-mer frequency, TF over GST control)"
same,binding signal,[8],"1.07 fold enrichment (6-mer frequency, TF over GST control)"
same,binding signal,[9],"1.1 fold enrichment (6-mer frequency, TF over GST control)"
same,binding signal,[10],"1.24 fold enrichment (6-mer frequency, TF over GST control)"
same,binding signal,[11],"1.19 fold enrichment (6-mer frequency, TF over GST control)"
same,binding signal,[12],"1.22 fold enrichment (6-mer frequency, TF over GST control)"
same,binding signal,[13],"1.12 fold enrichment (6-mer frequency, TF over GST control)"
same,binding signal,[14],"1.06 fold enrichment (6-mer frequency, TF over GST control)"
same,binding signal,[15],"1.16 fold enrichment (6-mer frequency, TF over GST control)"
same,binding signal,[16],"1.19 fold enrichment (6-mer frequency, TF over GST control)"
same,binding signal,[17],"1.18 fold enrichment (6-mer frequency, TF over GST control)"
